GDH-TPI counter = GDH-TPI coupled enzyme inhibition counter-screen; 360,000 tested, 1.2% active; inhibition, % at 4.8 µM; GDH-TPI coupled enzyme counterscreen, NADH absorbance; AID 588335; in the data active = inhibition above about 30%;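 note: 0% = DMSO wells and 100% = wells lacking the enzyme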
Mtb UGM inh = blocks M. tuberculosis UGM enzyme | purified UGM, fluorescence polarization probe displacement | inhibition, % at 10 µM | 320,000 tested, 0.06% active; in the data active = inhibition above about 10%, passing the limit was not always enough
Rv3671c protease = Rv3671c (M. tuberculosis) protease inhibition; inhibition, % at 5.96 µM; 320,000 tested, 0.048% active; AID 2606; in the data active = inhibition above about 38%;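 note: extracellular domain of Rv3671c used as enzyme; 0% = enzyme with DMSO and 100% = no enzyme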
Mtb FBA inh = inhibitors of M. tuberculosis fructose-bisphosphate aldolase. purified M. tuberculosis FBA, fluorescence read-out. inhibition, % at 1 µM. 360,000 tested, 2.3% active. AID 588726; in the data active = inhibition above about 27%;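 note: 0% = vehicle and 100% = reference inhibitor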
Target sequence (P9WQA3 whole entry, looked up): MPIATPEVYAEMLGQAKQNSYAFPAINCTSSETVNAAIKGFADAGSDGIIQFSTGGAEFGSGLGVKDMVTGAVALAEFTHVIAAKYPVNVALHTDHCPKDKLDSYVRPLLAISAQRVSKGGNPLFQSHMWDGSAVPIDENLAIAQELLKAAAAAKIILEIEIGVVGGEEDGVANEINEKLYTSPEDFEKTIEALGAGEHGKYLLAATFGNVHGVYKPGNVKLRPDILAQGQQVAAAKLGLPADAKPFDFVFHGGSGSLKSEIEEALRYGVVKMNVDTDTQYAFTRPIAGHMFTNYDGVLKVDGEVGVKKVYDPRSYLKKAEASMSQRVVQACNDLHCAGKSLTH
* marks the source's active call; other numbers are inactive results; nt = no result given; + = active, no number. Hits are enriched below; roughly 3.5% of the tested compounds scored in any of these assays.

SMILES | GDH-TPI counter | Mtb UGM inh | Rv3671c protease | Mtb FBA inh
Cc1ccc(Sc2ccc(C(=O)N3CCOCC3)cc2[N+](=O)[O-])cc1 | -1 | -1 | 9 | 1
CCOC(=O)c1sc2nc(C)nc(Nc3ccccc3)c2c1C | -1 | -1 | 8 | 2
CCN(CC)CCNc1ncnc2c1sc1nc(N3CCOCC3)c3c(c12)CC(C)(C)SC3 | 34* | 0 | 0 | 7
CCCc1c(C(=O)N/N=C/c2cccc3ccccc23)nnn1-c1nonc1N | 32* | 0 | -17 | 2
Cc1cc(NCCCN(C)C)n2nc(-c3cccs3)cc2n1 | -1 | 1 | 0 | 25
O=C(N/N=C/c1cccc2ccccc12)c1cccc(F)c1 | 34* | 0 | -13 | -2
COc1ccc(NC(=O)CSCC(=O)N2CCN(C(=O)c3ccco3)CC2)cc1 | -12 | 4 | 4 | -2
CC(=O)Nc1cc(-c2ccccc2CN(C)C)cn2c(-c3ccc(C(C)=O)cc3)cnc12 | 26 | nt | nt | 2
COc1cc(NC(=O)COc2cc(C)cc3oc(=O)c(C)c(C)c23)cc(OC)c1OC | 5 | 1 | -4 | 1
COc1cccc2sc(Nc3nnc(-c4ccccc4Cl)o3)nc12 | 28 | 0 | -1 | 18
CCN1CCN(Cc2ccc(NC(=O)Nc3ccccc3)cc2)CC1 | -11 | 0 | -3 | 4
O=C(c1cc2cc3ccc(Cl)cc3nc2o1)N1CCC2(CC1)OCCO2 | 39* | 2 | -4 | -3
CCNC(=S)NNC(=O)c1cccn(Cc2ccc(Cl)cc2Cl)c1=O | 32* | 1 | -1 | 11
Cc1ccc(CCC(=O)NCc2ccccc2)o1 | 10 | 3 | -7 | -1
CC(C)Cn1c(-c2ccccc2)nc(=S)c2c1CCCC2 | 34* | 1 | 0 | -1
O=S(=O)(O)c1ccc(N2N=C(c3ccccc3)CC2c2ccccc2)cc1 (stereo unspecified) | 18 | 3 | 6 | +
O=C(NCC1CCCO1)c1ccc2c(c1)N(Cc1ccc(Cl)cc1)CCS2 (stereo unspecified) | 12 | nt | nt | 132*
O=C(N/N=C\C=C\c1ccc2c(c1)OCO2)c1ccc(F)cc1 | 30 | 1 | 18 | 6
CSCCC(NC(=O)c1ccco1)C(=O)NCC(C)(C)N1CCOCC1 (stereo unspecified) | -4 | -3 | -2 | 3
CCC(C)Sc1ccc([C@@H]2[C@@H]3C(=O)N(CC)C(=O)[C@@H]3[C@]3(C(=O)OC)CCCCN23)cc1 (stereo partly specified) | 9 | -1 | -1 | 3
COC(=O)[C@]1(Cc2ccccc2)N[C@H](c2ccc(-c3cc(C(C)=O)cs3)cc2)[C@@H]2C(=O)N(C)C(=O)[C@@H]21 | 34* | -1 | 4 | 8
O=c1c2ccccc2n(CC(O)CN2CCCCC2)c2ccccc12 (stereo unspecified) | 4 | -2 | 2 | 109*
CCn1cc(C(=O)NCc2cccc(F)c2)c(=O)c2cc(F)c(N3CCN(C(=O)c4ccco4)CC3)cc21 | 1 | -1 | -23 | 38*
COCc1ccc(-c2ccc3c(c2)c(C#Cc2ccsc2)c(-c2cc(OC)cc(OC)c2)n3C)cc1 | 33* | 0 | -5 | 3
Cc1cc(=O)oc2c3c(cc(OCC(=O)NC(Cc4ccc(Cl)cc4)C(=O)O)c12)OC(C)(C)CC3 (stereo unspecified) | 14 | 4 | 9 | +
SMILES | GDH-TPI counter | Mtb UGM inh | Rv3671c protease | Mtb FBA inh
COc1cc2c(cc1OC)C(CCc1ccccc1)=NCC2 | 24 | -1 | 2 | 158*
CCOC(=O)C1=CN(C)C=C(C(=O)OCC)C1c1ccsc1 | 9 | 2 | -4 | +
Cc1c(CC(=O)NCC(C)C)c(=O)oc2cc3c(cc12)CCC(C)(C)O3 | 16 | -3 | -7 | 140*
COC(=O)C(C)Oc1cc(OC(C)C(=O)OC)c2c(C)c(Cl)c(=O)oc2c1 (stereo unspecified) | 11 | 2 | 1 | +
CCCOc1ccc(-c2nc(C#N)c(N3CCc4ccccc4C3)o2)cc1 | 21 | 0 | -5 | 7
COc1ccc(C2CC(=O)C3=C(C2)Nc2ccccc2N(C(=O)CCC(=O)O)C3c2ccc(F)cc2)cc1 (stereo unspecified) | 50* | -1 | -7 | 19
CCOC(=O)c1cc2c(=O)n3ccccc3nc2n(C(C)C)c1=NC(=O)c1ccncc1 | 9 | -2 | 3 | 123*
Cc1ccc[n+](CC(=O)Nc2ccc(C)c(C)c2)c1 | 11 | -5 | 2 | 0
Cc1nc(NC(=O)/C=C/c2ccc(F)cc2)sc1C(=O)N(C)C | 34* | -1 | -9 | -2
CCCOc1ccccc1OCC(=O)Nc1cc(Cl)ccc1-n1cncn1 | 9 | 1 | -1 | 5
CN(C)c1ccc(/C=N/NC(=O)CSc2ccccn2)cc1 | 60* | -2 | -3 | 1
COC(=O)C12CCc3c(ccc4cc(OC)ccc34)C1=CC(=O)C2 (stereo unspecified) | 45* | nt | nt | +
N#Cc1cc2c([nH]c1=S)CCCC2 | 2 | 1 | -8 | 2
C=CCc1cccc(CNc2cnc3ccccc3c2)c1O | 1 | 0 | 3 | 26
COc1ccc(NS(=O)(=O)N2CCCCC2)cc1 | 1 | nt | nt | 2
O=C(N/N=C/c1ccc([N+](=O)[O-])cc1)c1ccc(NS(=O)(=O)c2cccs2)cc1 | 41* | 3 | -3 | -5
CC(C)OC(=O)c1c(N)n(CCCN2CCOCC2)c2nc3ccccc3nc12 | 12 | 0 | -2 | 147*
CCCN1CCN(S(=O)(=O)c2ccc(-c3cc(C)no3)s2)CC1 | 7 | 0 | -5 | 1
CN(C)CCNc1ncnc2c1sc1nc(N3CCOCC3)c3c(c12)CC(C)(C)SC3 | 28 | -3 | -10 | 5
CC(C)C(NS(=O)(=O)c1cccc2nsnc12)C(=O)N1CCCCC1 (stereo unspecified) | 10 | 2 | 1 | 0
Cc1c(CC(=O)N2C[C@H]3C[C@@H](C2)c2cccc(=O)n2C3)c(=O)oc2c(C)c(O)ccc12 | 11 | 5 | -8 | +
O=C(NC1CCCCCC1)C1CCC(=O)N(Cc2ccccc2F)C1 (stereo unspecified) | 16 | 1 | -1 | 7
COc1ccc(/C=C(\C#N)C(=O)Nc2cccnc2)cc1 | 32* | -2 | 7 | -2
COCCNC(=O)/C(C#N)=C/c1cccs1 | 48* | -1 | 3 | 0
O=C(Cc1ccc2cccnc2c1)c1ccc(O)cc1O | 52* | -2 | -4 | -3
SMILES | GDH-TPI counter | Mtb UGM inh | Rv3671c protease | Mtb FBA inh
O=C(N/N=C/c1c[nH]c2ccccc12)c1cccc(O)c1 | 6 | 2 | 4 | -2
Cc1cc(-c2ccccc2)[nH]c(=O)c1S(=O)(=O)c1ccc(Cl)cc1 | -3 | -1 | -2 | 20
O=C1NC(=S)N/C1=C/c1cc([N+](=O)[O-])ccc1O | 34* | -3 | -4 | -21
O=C(N=Nc1c(O)[nH]c2ccc(F)cc12)c1ccc(NS(=O)(=O)c2cccs2)cc1 | 11 | 3 | 2 | 1
CC1CC(C)CN(C(=O)COC(=O)c2nccnc2N)C1 (stereo unspecified) | 1 | 3 | -8 | 180*
O=C(O)CCn1cc(C2CC(c3ccccc3)=NN2c2ccccc2)c(-c2ccccc2)n1 (stereo unspecified) | 9 | -5 | 18 | +
Cc1ccc(NC(=O)COc2cccc3c2OC(C)(C)C3)c(O)c1 | 11 | 4 | 0 | -2
Cc1c(C)c2ccc(OCC(=O)N3CCC[C@@H]3C(=O)O)c(C)c2oc1=O | 8 | 0 | 14 | 129*
COc1ccc(/C=C/C(=O)Nc2c(C(=O)O)[nH]c3ccccc23)cc1OC | 31* | 4 | 1 | 1
COC(=O)c1ccc(N2CCCCC2)c(NC(=O)c2ccco2)c1 | 5 | 0 | -3 | -2
CCCCc1cc(=O)oc2cc(C)cc(OCC(=O)N3CCC(C(N)=O)CC3)c12 | 11 | 3 | 1 | 18
O=C(NCc1cccc(C(F)(F)F)c1)c1ccc(=O)[nH]c1 | 4 | -2 | -12 | 6

Screening results as filed in PubChem BioAssay.
